# Results published in PubChem BioAssay (NCI).
# “And” between values parts separate entries of the source, which are not always exact repeats. Equal values may be shown once. About 83,000 compounds went through this panel and 20% of them were active in at least one assay; those are over-represented in the sample as a whole.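 48-hour exposure, single concentration, 96-well plates; percent growth endpoint where 0 means no net growth. Active: below 10.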 Values without a mark were called inactive. The source made the active and inactive calls.
# System: MDA-MB-468 breast
# Experiment: NCI-60 one-dose screen, 48 h (100 = growth as untreated, 0 = no growth, -100 = all killed)
# Settings: 10 µM unless noted
row,SMILES,growth
1,COC(=O)c1cc2oc(/C=N/NC(=O)c3cc4oc(-c5cccc(C(F)(F)F)c5)cc4[nH]3)cc2n1Cc1ccccc1,106%
2,Nc1n[nH]c(=S)n1-c1ccc(Cl)cc1,97.5%
3,COc1ccccc1CNCCN1C(=O)c2ccc3c4c(ccc(c24)C1=O)C(=O)N(CCNCc1ccccc1OC)C3=O,-92.8% (active)
4,O=C1/C(=C/c2ccccc2)CN(C(=O)c2cccnc2)C/C1=C\c1ccccc1,-49.2% (active)
5,CC(C)n1c(NCCc2ccc(O)c(O)c2)nc2c1c(=O)n(C)c(=O)n2C,73.8%
6,CC(C)(C)c1nc(-c2ccc(O)c(O)c2)cs1,53.5%
7,CCOC(=O)c1c(NC(=O)c2cccc(C(F)(F)F)c2)sc2c3c(ccc12)OCN(C)C3,-67.2% (active)
8,NC(=O)c1noc(C(=O)c2ccccc2)c1N,95.5%
9,NC(=O)c1cccc(-n2ccc3cc(NC(=O)c4ccc(N5CCOCC5)c(C(F)(F)F)c4)ccc32)n1,75.7%
10,CCOC(=O)c1c(N)sc2cc(O)ccc12,131%
11,COC(=O)CNC(=O)[C@H](Cc1ccccc1)NCc1ccncc1,97.4%
12,C#CCC(C)(O)/C=C/C1=C(C)CCCC1(C)C (configuration not stated),87.3%
13,COC(=O)c1cc(=O)nc(N/N=C/c2ccc(C)cc2)s1,110%
14,Cc1cc(O)c2c(c1)C(=O)c1cc(O)cc(O)c1C2=O,73.2%
15,CC1/C=C/C=C/C=C/C=C/C=C/C=C/C=C/C(O[C@@H]2O[C@H](C)[C@H](O)[C@@H](O)[C@@H]2N)CC(O)C(C(=O)O)C(O)CC(=O)CC(O)CC(O)CC(O)CC(=O)CCCC(=O)CC(=O)OC1C(C)CC(C)C(O)CC(=O)c1ccc(N)cc1 (some centres not stated),-89.7% (active)
16,O=[N+]([O-])c1ccc(OCCO)cc1,120%
17,COc1cc(-c2nc(-c3nc4cc(C(=O)c5ccccc5)ccc4[nH]3)cc3c2[nH]c2ccccc23)cc(OC)c1OC,93%
18,c1ccc(CN2C(c3ccccc3)=Nc3ccccc3C2c2c[nH]c3ccccc23)cc1 (configuration not stated),12.4%
19,COc1ccccc1/C=N\N=C(N/N=C/c1ccccc1OC)N/N=C/c1ccccc1OC,58.3% and 10.5%
20,COc1cc(OC)c2c(=O)c3c(CC=C(C)C)cc(OC)c(O)c3oc2c1,110%
21,CCN(CC)CCCCNc1c2ccccc2[n+](C)c2c1[nH]c1ccccc12,-58.5% (active)
22,O=C(CCC(C(=O)c1ccccc1)c1ccccc1)c1ccccc1 (configuration not stated),35.9%
23,O=C(CSc1nc2c(n1Nc1ccccc1)-c1ccccc1SC2)Nc1nccs1,104%
24,O=C(Cc1ccc(/C=C/C(=O)c2ncc[nH]2)cc1)Nc1ccc(C(F)(F)F)cc1,15.1%
25,COc1cc(CO)cc2cc3ccccc3nc12,40.8%
26,Nc1nc2nnc(-c3ccccc3)c(-c3ccccc3)n2n1,99.9%
27,C=CC(=O)Nc1cccc(Nc2nc(Nc3ccc(OCCOC(F)F)cc3)ncc2F)c1,-27.9% (active)
